The supplement of paper PMC6124720
Structures can show the parent of a compound that is named as a salt. Values without a mark were called inactive.

Test system: Pseudogymnoascus destructans 20631-21
Assay: growth activity index (DuctApe, 0 = no growth, 9 = maximal growth) (index 0-9); higher = more fungal growth (less inhibition), active = 0 or less; extreme values may be limits of the assay
Conditions: temperature: 13 °C, YPD
[1] = concentration level (1-4, increasing; Biolog proprietary): 1
[2] = concentration level (1-4, increasing; Biolog proprietary): 2
[3] = concentration level (1-4, increasing; Biolog proprietary): 3
[4] = concentration level (1-4, increasing; Biolog proprietary): 4
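Also: biolog Phenotype Microarray plates PM21–25, OD595 followed daily over 11 days, growth curves converted to index, mean of two independent experiments.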

Compound | growth activity index [1] | growth activity index [2] | growth activity index [3] | growth activity index [4]
O=P(O)(O)OP(=O)(O)O [Sodium pyrophosphate] (Biolog plate: PM24) | 5.67 | 4.67 | 4.67 | 4
CCCCCCCCCCCCCCCCOP(=O)([O-])OCC[N+](C)(C)C [Miltefosine] (Biolog plate: PM22) | 5 | 3 | 0 (active) | 0 (active)
O=C(O)CN(CCOCCOCCN(CC(=O)O)CC(=O)O)CC(=O)O (Biolog plate: PM24) | 4.33 | 4.33 | 4 | 4
N[C@@H]1CONC1=O [D-Cycloserine] (Biolog plate: PM21) | 4 | 5 | 4.25 | 0 (active)
CCCCCCCCCCCC[N+](C)(C)C [Dodecyltrimethyl ammonium bromide] (Biolog plate: PM21) | 4.25 | 0 (active) | 0 (active) | 1
NCC(=O)NO [Glycine hydroxamate] (Biolog plate: PM22) | 5 | 3.67 | 2 | 0 (active)
O=c1[nH]c(=O)n([C@H]2C[C@H](O)[C@@H](CO)O2)cc1F [Fluorodeoxyuridine] (Biolog plate: PM25) | 4.67 | 3.67 | 4.33 | 3
O=C(O)CC(O)C(=O)O (stereo not given) [Malic acid] (Biolog plate: PM25) | 4 | 5 | 2.67 | 1.33
Clc1ccc(COC(Cn2ccnc2)c2ccc(Cl)cc2Cl)c(Cl)c1 (stereo not given) [Miconazole Nitrate] (Biolog plate: PM24) | 4.67 | 0.333 | 0.333 | 0 (active)
CCCCCCCCCCCC[N+](C)(C)CCOc1ccccc1 [Domiphen bromide] (Biolog plate: PM21) | 4 | 2 | 0 (active) | 0 (active)
On1ccccc1=S [1-Hydroxypyridine-2-thione (pyrithione)] (Biolog plate: PM21) | 5.25 | 4 | 4.25 | 2.25
CN[C@@H]1[C@@H](O[C@H]2O[C@H](CO)[C@@H](N)[C@H](O)[C@H]2O)OC2C[C@@H](N)[C@@H](O[C@H]3[C@H](O)[C@@H](O)[C@H](N)C[C@@H]3N)OC2[C@@H]1O (stereo not given in full) [Apramycin] (Biolog plate: PM24) | 5 | 4.33 | 7.67 | 4.33
CO/N=C(\C(=O)N[C@@H]1C(=O)N2C(C(=O)O)=C(CSc3nc(=O)c(O)nn3C)CS[C@H]12)c1csc(N)n1 [Ceftriaxone] (Biolog plate: PM22) | 2 | 0 (active) | 0 (active) | 0 (active)
NC[C@H]1O[C@H](O[C@H]2[C@H](O)[C@@H](O[C@H]3O[C@H](CO)[C@@H](O)[C@H](N)[C@H]3O)[C@H](N)C[C@@H]2N)[C@H](N)C[C@@H]1O [Tobramycin] (Biolog plate: PM25) | 5 | 5 | 5 | 1
NC[C@@H]1O[C@H](O[C@H]2[C@@H](O)[C@H](O[C@@H]3[C@@H](O)[C@H](N)C[C@H](N)[C@H]3O[C@H]3O[C@H](CN)[C@@H](O)[C@H](O)[C@H]3N)O[C@@H]2CO)[C@H](N)[C@@H](O)[C@@H]1O [Neomycin] (Biolog plate: PM21) | 5.25 | 5 | 2.5 | 1.25
NC(N)=NCCC[C@H](N)C(=O)NO [L-Arginine hydroxamate] (Biolog plate: PM22) | 5.67 | 5 | 3.33 | 0.667
Cn1c(=O)c2c(ncn2C)n(C)c1=O [Caffeine] (Biolog plate: PM22) | 5 | 4 | 0 (active) | 0 (active)
N.N.O=S(=O)(O)O [Ammonium Sulfate] (Biolog plate: PM23) | 4.33 | 5.33 | 4 | 2.67
NCC(=O)O [Glycine hydrochloride] (Biolog plate: PM23) | 5 | 4 | 2 | 2
COc1cc(/C=C/C(=O)O)ccc1O [Ferulic acid] (Biolog plate: PM25) | 1 | 0 (active) | 0 (active) | 1

Compound | growth activity index [1] | growth activity index [2] | growth activity index [3] | growth activity index [4]
C=C(CC[C@]12O[C@H](C(=O)O)[C@@](O)(C(=O)O)[C@](C(=O)O)(O1)[C@H](OC(=O)/C=C/[C@@H](C)C[C@@H](C)CC)[C@H]2O)[C@@H](OC(C)=O)[C@H](C)Cc1ccccc1 [Zaragozic acid A] (Biolog plate: PM24) | 5.67 | 5.33 | 0.667 | 0 (active)
NC(N)=S [Thiourea] (Biolog plate: PM21) | 2 | 0 (active) | 0 (active) | 0 (active)
N[C@H](CO)C(=O)O [D-Serine] (Biolog plate: PM22) | 5 | 4.67 | 4 | 4
N=C(N)c1ccccc1 [Benzamidine] (Biolog plate: PM22) | 4 | 0 (active) | 0 (active) | 0 (active)
[Cl-].[Cl-].[Zn+2] [Zinc chloride] (Biolog plate: PM21) | 5.75 | 6.75 | 7 | 6.25
NNC(=O)c1ccncc1 [Isoniazid] (Biolog plate: PM24) | 5 | 5 | 4 | 0.333
CC(CN1c2ccccc2Sc2ccccc21)N(C)C (stereo not given) [Promethazine] (Biolog plate: PM21) | 4.75 | 0 (active) | 1 | 6
[Cl][Mn][Cl] [Manganese chloride] (Biolog plate: PM21) | 4 | 5.25 | 4.5 | 4.5
NC[C@@H]1O[C@H](O[C@H]2[C@@H](O)[C@H](O[C@@H]3[C@@H](O)[C@H](N)C[C@H](N)[C@H]3O[C@H]3O[C@H](CO)[C@@H](O)[C@H](O)[C@H]3N)O[C@@H]2CO)[C@H](N)[C@@H](O)[C@@H]1O [Paromomycin] (Biolog plate: PM22) | 1 | 1 | 0.667 | 0 (active)
NC(=O)NO [Hydroxyurea] (Biolog plate: PM25) | 1 | 0.333 | 0 (active) | 0 (active)
O=C(O)CN(CC(=O)O)c1ccccc1OCCOc1ccccc1N(CC(=O)O)CC(=O)O (Biolog plate: PM22) | 4.67 | 1.67 | 1.33 | 0.667
N=C(N)c1ccc(OCCCCCOc2ccc(C(=N)N)cc2)cc1 [Pentamidine Isethionate] (Biolog plate: PM24) | 0.333 | 5.33 | 8 | 8
OCC1OC(O)CC(O)C1O [2-Deoxy-D-glucose] (Biolog plate: PM23) | 4.67 | 5 | 5 | 4.33
O=C(O)CN(CCN(CC(=O)O)CC(=O)O)CC(=O)O (Biolog plate: PM21) | 5 | 5 | 5 | 5
O=c1[nH]cc(F)c(=O)[nH]1 [5-Fluorouracil] (Biolog plate: PM25) | 4.67 | 5 | 5.33 | 6
NO [Hydroxylamine] (Biolog plate: PM23) | 4 | 4 | 2.67 | 0 (active)
Cc1cc(N)c2ccccc2[n+]1CCCCCCCCCC[n+]1c(C)cc(N)c2ccccc21 [Dequalinium chloride] (Biolog plate: PM23) | 4 | 4.67 | 2 | 1
c1ccc(-c2nn(-c3ccccc3)[n+](-c3cccc4ccccc34)n2)cc1 [Tetrazolium violet] (Biolog plate: PM25) | 4.33 | 3 | 0 (active) | 2
[Cl][Co][Cl] [Cobalt (II) chloride] (Biolog plate: PM23) | 3.33 | 4 | 4.33 | 1
CN(C)CCCN1c2ccccc2Sc2ccc(Cl)cc21 [Chlorpromazine] (Biolog plate: PM23) | 5 | 0 (active) | 0 (active) | 2
